Source: publication PMC5540273 (PLoS ONE, 2017)

Tests used:
Conditions in all cases: concentration: 1 μM, replicates: in singlicate; n = 1
NIM1 = test system: T1, NIM1
T1 construct: gene MGC42105

NLK = test system: NLK
OSR1 = test system: T2, OSR1
T2 construct: gene OXSR1

PAK1 = test system: PAK1
PAK2 = test system: PAK2
PAK3 = test system: PAK3
PAK4 = test system: PAK4
PAK6 = test system: PAK6
PAK7 = test system: PAK7
PCTK1 = test system: T3, PCTK1
T3 construct: gene CDK16
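Also: KINOMEscan kinase panel screen.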

Structure (SMILES)	%Inh (NIM1) [%]	%Inh (NLK) [%]	%Inh (OSR1) [%]	%Inh (PAK1) [%]	%Inh (PAK2) [%]	%Inh (PAK3) [%]	%Inh (PAK4) [%]	%Inh (PAK6) [%]	%Inh (PAK7) [%]	%Inh (PCTK1) [%]
Cn1cc(-c2cnc(N)c3c(-c4ccc5c(c4)CCN5C(=O)Cc4ccccc4)csc23)cn1 [GSK2593074]	0	17	0	17	0	13	0	17	3	0
Cn1cc(-c2ccc3c(c2)CCN3C(=O)Cc2cc(F)cc(C(F)(F)F)c2)c2c(N)ncnc21 [GSK2635225]	20	14	0	13	0	16	2	4	16	7
Cc1ccc(NC(=O)c2cccc(N3CCCCC3)c2)cc1-c1ccc(C(=O)NCC2CC2)cc1 [GSK1917008]	15	5	24	14	24	21	0	0	2	12
CN1CCN(Cc2ccc(NC(=O)Nc3ccc(N(C)c4ccnc(Nc5ccc(CS(C)(=O)=O)cc5)n4)cc3)cc2)CC1.Cl [GW827654]	42	0	0	24	65	62	98.4	34	51	22
Cc1nn2c(=O)cc(N3CCO[C@H](C)C3)nc2n1Cc1cccc(Cl)c1Cl [GSK2373693]	11	78	83	2	10	36	0	52	0	7
COc1cccc2c(-c3ccncc3)c(-c3ccc(F)cc3)nn12 [GW468513]	14	86	7	0	10	61	0	0	0	0
O=C(Nc1n[nH]c2nc(-c3ccccc3)ccc12)C1CC1 [SB-708999]	29	78	17	0	0	5	0	0	0	16
CN(c1ccc2c(c1)nc(NCc1ccccc1)n2C)c1ccnc(Nc2ccc(CS(C)(=O)=O)cc2)n1.Cl [GW811603]	22	0	0	0	0	42	22	13	2	0
COC(=O)Nc1nc2cc(Oc3ccc(NC(=O)Nc4cccc(SC)c4)cc3)ccc2[nH]1.Cl [GW697999]	32	0	15	0	0	29	0	0	0	3
CN(c1ccc(F)c(NC(=O)c2cccc(OC(C)(C)C#N)c2Cl)c1)c1ccc2nc(NC(=O)C3CC3)sc2n1	8	78	5	5	0	27	0	0	0	2
CN(c1ccc(NC(=O)N2CCN(CCCN3CCOCC3)CC2)cc1)c1ccnc(Nc2ccc(CS(C)(=O)=O)cc2)n1.Cl [GW830899]	0	0	0	0	0	0	0	25	2	0
Cc1cccc(Nc2nc(NCCN)ncc2C(N)=O)c1 [GSK1292139]	29	0	15	16	48	16	93	76	98.6	3
CC(C)NCC(Cc1ccccc1)NC(=O)c1cc(Br)c(-c2ccnc3[nH]ccc23)s1.Cl.Cl (centres unmarked) [GSK1383281]	0	22	1	11	0	75	18	47	47	1
CN(c1ccc(NC(=O)Nc2cccc(Cl)c2)cc1)c1ccnc(N)n1.Cl [GW830707]	0	4	0	5	34	6	1	7	0	0
COC(=O)Nc1nc2ccc(Oc3ccc(NC(=O)Nc4cc(C(F)(F)F)ccc4F)cc3)cc2[nH]1.Cl [GW654607]	0	34	15	0	0	22	0	0	0	4
Nc1ncc(-c2cn[nH]c2)c2scc(-c3ccc4c(c3)CCN4C(=O)Cc3ccccc3)c12 [GSK2593067]	17	0	13	0	0	51	0	0	0	3

Structure (SMILES)	%Inh (NIM1) [%]	%Inh (NLK) [%]	%Inh (OSR1) [%]	%Inh (PAK1) [%]	%Inh (PAK2) [%]	%Inh (PAK3) [%]	%Inh (PAK4) [%]	%Inh (PAK6) [%]	%Inh (PAK7) [%]	%Inh (PCTK1) [%]
CNc1nccc(-c2ccc3c(N)n[nH]c3c2)n1 [GSK2206003]	15	14	18	4	9	48	4	5	9	0
COc1ccc(C2=C(Nc3cccc(O)c3)C(=O)NC2=O)cc1 [SB-390766]	0	35	4	15	12	30	0	10	0	5
CC(=O)Nc1cn2nc(Oc3cccc(NC(=O)c4cccc(C(F)(F)F)c4)c3)ccc2n1	0	16	0	9	15	16	15	12	0	0
Cc1cc(-c2ccnc(Nc3cccc(C#N)c3)n2)cc(C)c1O [GSK1440913]	12	16	13	34	28	0	0	0	0	16
Cl.Cl.NC(CNC(=O)c1cc(Br)c(-c2ccnc3[nH]ccc23)s1)c1ccccc1 (centres unmarked) [GSK1322949]	65	22	34	32	36	67	0	16	46	21
Cc1ccc(Nc2ccnc(Nc3ccc(C)c(F)c3)n2)cc1O.Cl [GW582868]	3	62	8	0	0	0	0	0	0	0
Cc1ccc(O)cc1Nc1ccnc2ccc(C(C)(C)C)cc12 [GW856805]	52	1	30	23	50	0	17	34	2	12
CCn1c(-c2nonc2N)nc2c(-c3ccccc3)ncc(OCCCN)c21.O=C(O)C(F)(F)F.O=C(O)C(F)(F)F [GSK260205]	39	94.5	3	2	31	49	0	0	0	0
Cl.N#CCc1ccc(Nc2nccc(Nc3ccc(Oc4ccccc4)cc3)n2)cc1 [GW639905]	14	0	11	0	10	47	0	0	0	0
O=C(Nc1n[nH]c2nc(-c3cccc(O)c3)ccc12)C1CC1 [SB-711805]	0	96.7	0	0	18	0	0	100	4	52
COc1cc(Nc2nccc(N3CCC(NC(=O)Nc4ccc5c(c4)OCO5)C3)n2)cc(OC)c1OC (centres unmarked) [GSK1379766]	4	0	0	0	0	0	0	0	4	16
CC(C)(C)c1ccc(C(=O)Nc2cn3cc(-n4ccnc4)ccc3n2)cc1	3	0	0	30	42	20	10	6	0	6
Fc1cc(Cl)ccc1Nc1ccnc2cc(-c3ccc(CN4CCOCC4)o3)ccc12 [GW560109]	15	10	8	0	0	5	0	0	0	1
Cl.O=C(Nc1ccc(Oc2ccc3[nH]c(NC(=O)c4ccco4)nc3c2)cc1)Nc1cc(C(F)(F)F)ccc1F [GW683134]	4	6	8	0	0	59	0	0	0	7
CC(C)c1nc(-c2cccc(NS(=O)(=O)c3c(F)cccc3F)c2)c(-c2ccnc(Nc3ccc(N4CCOCC4)nc3)n2)s1.Cl [GSK1723980]	0	97	4	19	16	73	0	0	0	99.9
O=C(O)C(F)(F)F.O=c1[nH]ccc2nc(N[C@@H]3CCNC3)nc(Nc3ccc4c(c3)S(=O)(=O)CC4)c12 [GSK2181306]	67	28	76	97.2	95.2	99.9	99.5	94.6	99.9	85
